A selection: hits, their analogues and other compounds. The true share with any hit is near 19%.
VP16 counter – Gal4-VP16 reporter inhibition counter-screen. Potency, µM (highest dose often 53.6 µM), without a hit: top-dose activity, negative = inhibition, hits mostly inhibitors. 3.5% of 310,000 active. Drosophila S2 Gal4-VP16 UAS-luciferase, luminescence, 20 h;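 further: Gal4-VP16 expression switched on by copper sulfate through the metallothionein promoter; nearly all actives have a fitted effect of over 50% in size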
TDP1 block – TDP1 (human) enzyme inhibition; Q9NUW8; recombinant TDP1, AlphaScreen DNA substrate cleavage; Potency, µM (top dose mostly 130 µM), inactives show at the top dose activity change, negative = inhibition, hits mostly inhibitors; 0.28% of 350,000 active; AID 485290; further: nearly all actives have a fitted effect of over 40% in size
Target sequence (Q9NUW8 whole entry, looked up): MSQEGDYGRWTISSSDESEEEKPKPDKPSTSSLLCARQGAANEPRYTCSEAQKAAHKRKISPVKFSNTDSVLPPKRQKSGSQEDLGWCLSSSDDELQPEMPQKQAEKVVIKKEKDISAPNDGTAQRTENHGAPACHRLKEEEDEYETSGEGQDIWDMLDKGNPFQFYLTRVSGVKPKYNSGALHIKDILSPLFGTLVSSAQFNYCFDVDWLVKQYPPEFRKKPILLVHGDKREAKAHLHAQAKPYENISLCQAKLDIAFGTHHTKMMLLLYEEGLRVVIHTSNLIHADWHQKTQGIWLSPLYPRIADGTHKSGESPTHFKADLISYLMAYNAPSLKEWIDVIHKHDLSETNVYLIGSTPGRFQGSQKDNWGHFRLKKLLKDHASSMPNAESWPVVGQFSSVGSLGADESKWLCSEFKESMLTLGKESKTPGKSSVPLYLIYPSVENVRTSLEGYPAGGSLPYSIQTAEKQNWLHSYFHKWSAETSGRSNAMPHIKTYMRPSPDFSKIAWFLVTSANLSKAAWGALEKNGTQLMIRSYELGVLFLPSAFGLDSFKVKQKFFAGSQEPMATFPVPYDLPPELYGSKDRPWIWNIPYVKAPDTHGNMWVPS
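AlphaScreen read-out: signal falls as enzyme removes the 3' tyrosine-FITC from a 5'-biotinylated DNA oligo (15 nM, 5 min, RT). Enzyme was E. coli-made recombinant Tdp1 at 1 nM, exposed to compound for 15 min beforehand; beads 10 ug/ml, 10 min.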
DT40 TDP1 no CPT – qHTS for Inhibitors of human tyrosyl-DNA phosphodiesterase 1 (TDP1): qHTS in cells in absence of CPT; DT40 Tdp1-/- hTDP1 cells, no CPT, ATP luminescence, 48 h; 15% of 420,000 active; Potency, µM (series often up to 46.2 µM), for the others: top-dose activity change, negative = growth inhibition, actives largely listed as inhibitors; further: nearly all actives have a fitted effect of over 55% in size
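A cellular qHTS used chicken DT40 cells lacking endogenous Tdp1 but carrying stably transfected human TDP1. Compounds were applied without camptothecin, and cell growth kinetics were judged by ATP-dependent luminescence after ≥48 hr.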
DT40 TDP1 CPT – DT40-hTDP1 cell growth loss with CPT; chicken DT40 Tdp1-/-;hTDP1 cells + 20 nM CPT, ATP luminescence, 48 h; Potency, µM (doses to about 46.2 µM), without a hit: at the top dose activity change, negative = growth inhibition, actives largely listed as inhibitors; 12% of 420,000 active; AID 686979; further: nearly all actives have a fitted effect of over 55% in size
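Chicken DT40 Tdp1-/- cells stably complemented with human TDP1 were seeded at 400 cells/well in medium containing 20 nM camptothecin, exposed to pin-transferred compounds, and grown at 37 °C for at least 48 hr. Viability was read as ATP luminescence.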
RORgamma inh – blocks mouse ROR gamma transcriptional activity; P51450; Drosophila S2 Gal4-RORgamma UAS-luciferase reporter, 20 h; Potency, µM (doses to about 53.6 µM), inactives show at the top dose activity change, negative = inhibition, hits mostly inhibitors; 5.4% of 310,000 active; AID 2551; further: nearly all actives have a fitted effect of over 60% in size
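Luciferase reporter read in Schneider cells carrying Gal4-RORγ (mouse) and UAS-Photinus luciferase; cells given compound 1 h before 700 uM copper sulfate induction, then incubated 20 h at ambient temperature.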
The depositor's hits bear a star; ? = inconclusive; nt = no result given; [ ] = another dose, or the depositor's remark. The call rests on the fitted dose curve; in most records, active means well fitted curve in the direction sought with a large enough effect; inconclusive means small, poorly fitted or top-dose-only effect, or another doubt; inactive means no such curve, though single readings can be large; an effect the other way counts as inactive or inconclusive. On the % scale 0 is the no-effect control and ±100 the full control effect; potency means the concentration at half of the fitted maximal effect.

SMILES	VP16 counter	TDP1 block	DT40 TDP1 no CPT	DT40 TDP1 CPT	RORgamma inh
Cc1cc(C)cc(Oc2coc3cc(OCC(=O)NC4CCCCC4)ccc3c2=O)c1	nt	nt	21µM*	?	nt
COc1cccc(/C=C2\SC(=S)N(CCCC(=O)N3CCCCC3CCO)C2=O)c1 (stereo not given)	2.8µM*	10%	16µM*	?	3.5µM*
COC(=O)CSc1nccc(-c2ccc(F)cc2)c1C#N	-12%[10 µM]	-14%	-1%	9%	-8%
O=C(CSc1nncn1-c1cccnc1)Nc1cccc([N+](=O)[O-])c1	0%	4%	-4%	2%	-1%
COc1ccccc1NC(=O)CN1CCN(CC(=O)Nc2ccc(Cl)c(C(F)(F)F)c2)CC1	?	2%	13µM*	15µM*	?
COc1ccc(CC(=O)NCC2(c3ccc(OC)c(OC)c3)CCCC2)cc1	-5%	0%	?	?	27%
CC(C)(C)c1ccc(S(=O)(=O)NCCc2ccncc2)cc1	-13%	0%	16µM*	?	61%
COc1ccccc1CN1CN(S(=O)(=O)c2ccccc2)c2nc3ccccc3nc21	17%	nt	?	15µM*	18%
CC(C(=O)N(C)C1CCS(=O)(=O)C1)N1C(=O)/C(=C/c2ccc(F)cc2)SC1=S (stereo not given)	16µM*	6%	?	?	-7%
Cc1cc(C(=O)Nc2ccccc2N2CCOCC2)no1	nt	0%[56.1 µM]	4%	-4%	nt
Cc1ccc(C)c(NC(=O)C(Cc2ccccc2)n2cccc2)c1 (stereo not given)	nt	6%	16µM*	?	nt
CNS(=O)(=O)c1cc(OC)ccc1OC	-2%	2%	-5%	?	-29%
O=C1/C(=C/c2ccc([N+](=O)[O-])cc2)Oc2cc(O)ccc21	?	nt	7.3µM*	?	?
CCOC(=O)N1CCC(NC(=O)CN2C(=O)CSc3nc(C)cc(C)c32)CC1	-1%	1%	nt	nt	5%
CC(C)C1C(=O)N(S(C)(=O)=O)[C@H]2CCN(C(=O)/C=C/CN3CCCCC3)[C@@H]12 (stereo not given in full)	4%	11%	nt	nt	20%
O=C(CC1SC(=Nc2ccc(OC(F)F)cc2)N(CCN2CCOCC2)C1=O)Nc1ccc(F)cc1F (stereo not given)	-11%	6%	?	?	?
COc1cccc(NC(=O)C2(C)CCN2CC2CCCCC2)c1 (stereo not given)	nt	nt	-8%	0%	nt
CCOc1cc(/C=C(/C#N)C(=O)Nc2ccc(O)cc2)cc(Br)c1O	?	3%	0.92µM*	0.65µM*	?
CCC(C)NC(=O)C(Cc1ccccc1)n1cccc1 (stereo not given)	-4%	4%	-1%	-17%	-13%
COc1ccc(CNC(=O)CN2C(=O)CSc3ccc(S(=O)(=O)N4CCOCC4)cc32)cc1	-4%	5%	8%	13%	4%
COc1cc(CCNC2=CC(=O)c3ncccc3C2=O)ccc1O	nt	nt	5.8µM*	4.6µM*	nt
COc1ccc(-n2nc(C(=O)N3CCCC(C)C3)c3c4ccccc4n(C)c3c2=O)cc1 (stereo not given)	nt	2%	?	26µM*	nt
O=C(C(=NNc1ccccc1)C(=S)Nc1ccccc1)c1ccccc1	nt	nt	?	29µM*	nt
O=C(CSc1nc2ccccc2c(=O)n1-c1ccc(F)cc1F)Nc1ccc(N2CCOCC2)cc1	4%	5%	21µM*	23µM*	?
O=C(NCCc1csc(-c2ccc(F)cc2)n1)c1ccc(Br)o1	nt	5%	?	23µM*	nt
SMILES	VP16 counter	TDP1 block	DT40 TDP1 no CPT	DT40 TDP1 CPT	RORgamma inh
O=C1NC(c2ccc(Br)cc2)Nc2ccccc21 (stereo not given)	3%	nt	3.7µM*	6.5µM*	32%
CCCCOc1ccc(C(=O)N2CCCCC2CCN2CCOCC2)cc1 (stereo not given)	nt	9%	?	?	nt
CCOc1ccc2nc(NC(=O)CSc3nnc(-c4ccncc4)n3CC3CCCO3)sc2c1 (stereo not given)	-20%	0%	-20%	?	26%
O=C(NCCC1=CCCCC1)C1CCC(CNS(=O)(=O)c2ccccc2)CC1 (stereo not given)	-17%	-3%	?	-29%	26%
O=C(O)c1ccccc1C(=O)N1CCN(Cc2ccc3c(c2)OCO3)CC1	4%	nt	24%	10%	-15%
COc1cc(-c2nnc(SCCOc3ccccc3)o2)cc(OC)c1OC	nt	3%	16µM*	?	nt
O=S(=O)(NCc1cc(-c2ccccc2)no1)c1ccc(Cl)cc1	-6%	4%	-14%	2%	11%
CCCn1c(C)cc(C(=O)COC(=O)c2ccc[nH]c2=O)c1C	6.3µM*	-5%	?	-26%	4µM*
COc1ccc(-c2ccc(OC)c([C@H]3[C@H]4C=CC[C@@H](C)[C@@H]4C(=O)N3Cc3ccccc3)c2)cc1OC	-18%	2%	16µM*	?	-9%
C=CCN1CC(C(=O)N2CCC(Cc3ccc(Cl)cc3)(C(=O)OCC)CC2)CC1=O (stereo not given)	0%	0%	-26%	?	28%
Cn1cc(C(=O)NCc2ccc(F)cc2)c(=O)c2cc(S(=O)(=O)N3CCCCC3)ccc21	-2%	0%	16µM*	23µM*	25%
CCOC(=O)C1CCCN(CCC(=O)Nc2ccc(F)c(F)c2)C1 (stereo not given)	-4%	1%	-12%	-10%	-1%
Nc1nc2ncc(=O)[nH]c2c(=O)[nH]1	-2%	9%[56.1 µM]	15µM*	-1%	-4%
COc1ccc(C2(CNC(=O)CCC(=O)O)CCCC2)cc1OC	12%	4%	-11%	10%	4%
COC(=O)c1cccc(NC(=O)c2nsc3ccccc23)c1	nt	3%	?	?	nt
CCC1(C2CCN(C(=O)c3ccccc3C(C)=O)CC2)NC(=O)N(CCc2scnc2C)C1=O (stereo not given)	nt	nt	-11%	8%	nt
C=CC[n+]1c(/C=C2\C=Cc3cc(C)ccc3N2CC)ccc2ccccc21	3.2µM*	6%	0.073µM*	0.18µM*	?
CCOC(=O)N/N=C1/C[C@@H](O)[C@@H](O)[C@@H]2[C@@H]3C(=O)N([C@@H](C)c4ccccc4)C(=O)[C@H]3CC[C@@H]12	-5%[10 µM]	6%[21 µM]	nt	nt	-5%[10 µM]
Cc1cccc(Cn2c(Cc3ccccc3)nc3ccccc32)c1	4.5µM*	5%	?	?	3.2µM*
c1ccc(CNc2nc(-c3ccccc3)nc3ccccc23)cc1	-6%	nt	-20%	-18%	17%
COc1cccc(N2CCN(C(=O)C3CCN(S(=O)(=O)c4cccs4)CC3)CC2)c1	2%	2%	13µM*	?	15%
COC(=O)c1sc(N)c(C(=O)OC)c1Cn1ncc(Cl)c(Cl)c1=O	13µM*	nt	15µM*	23µM*	?
COCCNC(=O)/C(C#N)=C/c1ccc(O)cc1	?	1%	-14%	-21%	10%
CCOc1ccc(NC(=O)N2CCN(C(=O)c3ccco3)CC2)cc1	-15%	3%	-17%	-1%	0%
CCCCC#Cc1cncc(C(=O)N/N=C/c2cccc(OC)c2)c1	?	8%	-21%	-18%	11µM*
C[C@@H]1CCCCO[C@@H](CN(C)C(=O)Nc2ccc3c(c2)OCO3)[C@@H](C)CN([C@H](C)CO)C(=O)c2cc(N(C)C)ccc2O1	nt	nt	?	-5%	nt
